Assay results: PubChem BioAssay AID2018 (Sanford-Burnham Center for Chemical Genomics, 2009)
Hit rate of the full screen: of about 1,200 compounds, about 600 (50%) were called active. So high a share suggests a set chosen from earlier hits. This is one part of the list. Measured potencies and affinities stand elsewhere. Unmarked numbers belong to inactive results. Cut-off read from the data, not from the text of the source: active = inhibition above about 42%; inactive = the rest.

The compounds below were run against SUMO-conjugating enzyme UBC9 (Homo sapiens) (UniProt P63279) (assay: SUMOylation inhibitor hit validation, confirmation, SUMOylation inhibitor project, biochemical, AlphaScreen (AID 2018)). Details: AlphaScreen in vitro SUMOylation assay; at 35 µM; stronger effect = higher value.
SUMO-conjugating enzyme UBC9 (Homo sapiens), sequence (P63279 whole entry, looked up): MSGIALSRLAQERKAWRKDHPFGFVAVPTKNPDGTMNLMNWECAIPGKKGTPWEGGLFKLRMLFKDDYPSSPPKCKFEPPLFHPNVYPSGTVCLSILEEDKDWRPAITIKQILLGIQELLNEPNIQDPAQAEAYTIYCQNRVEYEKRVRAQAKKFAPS

SMILES | inhibition
COCCNC(=O)c1c(NC(=O)c2ccco2)n(Cc2ccccc2)c2nc3ccccc3nc12 | -28.4%
CCCCCn1c(N)c(C(=O)NCc2cccs2)c2nc3ccccc3nc21 | 9.5%
CCN(CC)c1ccc([N+](=O)[O-])c2cccnc12 | 33.7%
Cc1c(CC(=O)N2C[C@H]3C[C@@H](C2)c2cccc(=O)n2C3)c(=O)oc2c(C)c(O)ccc12 | 54.2% (active)
O=C(c1cccn2c(=O)c3ccc(Cl)cc3nc12)N1CCC2(CC1)OCCO2 | 20.5%
CCCCn1c(NC(=O)c2ccco2)c(C(=O)OCC)c2nc3ccccc3nc21 | 62.6% (active)
CCCCn1c(NS(=O)(=O)c2ccccc2)c(C(=O)OCC)c2nc3ccccc3nc21 | 101% (active)
COc1ccc(Cc2nccc3cc(OC)c(OC)cc23)cc1OC | 37.6%
COc1ccc(OC)c(N2C(=O)NC(=O)/C(=C/c3ccc([N+](=O)[O-])s3)C2=O)c1 | 86.3% (active)
CC(C)CCNC(=O)c1c(N)n(Cc2ccc3c(c2)OCO3)c2nc3ccccc3nc12 | 18.5%
COCCCn1c(N)c(C(=O)Nc2ccccc2)c2nc3ccccc3nc21 | -4.1%
CN1CCN(c2ccc(S(C)(=O)=O)cc2[N+](=O)[O-])CC1 | -12.2%
Cc1ccsc1C(=O)C1CCCN(Cc2ccc(-n3cccn3)cc2)C1 (stereo unspecified) | -14.4%
CC(=O)c1ccc2c(c1)C1C(Cl)C(Sc3ccccc3[N+](=O)[O-])CC1C(C(=O)O)N2 (stereo unspecified) | 102% (active)
CCOC(=O)c1c(NC(=O)c2c(N)n(CCCOC)c3nc4ccccc4nc23)sc2c1CCCC2 | 41.9%
COCCCn1c(N)c(C(=O)NCc2ccco2)c2nc3ccccc3nc21 | -8.5%
CCCCn1c(NS(=O)(=O)c2ccc(C)cc2)c(C(=O)OCC)c2nc3ccccc3nc21 | 28.2%
CCOCCCn1c(N)c(C(=O)Nc2sc3c(c2C(=O)OC)CCCC3)c2nc3ccccc3nc21 | 47% (active)
CN1CCN(c2ccc3nccnc3c2)CC1 | 6.7%
Cn1c(O)c(/C=C2\N=c3ccccc3=C2CCNC(=S)NC2CC2)c(=O)n(C)c1=O | 58.6% (active)
CC(C)CNC(=O)c1c(N)n(Cc2ccc3c(c2)OCO3)c2nc3ccccc3nc12 | -19.8%
CCC(C)NC(=O)c1c(N)n(CC2CCCO2)c2nc3ccccc3nc12 (stereo unspecified) | 101% (active)
CN1CCC2(CC1)C(C#N)=C(N)NC(S)=C2C#N | 38.8%
COc1ccc(Cn2c(N)c(C(=O)NCc3ccco3)c3nc4ccccc4nc32)cc1 | -14.9%
CN1CCc2nc3sc(C#N)c(N)c3c(-c3cccs3)c2C1 | 29.8%
CN1C[C@H](CO)C=C2c3cccc4[nH]cc(c34)C[C@H]21 | 10.8%
